Screens: PubChem, several laboratories
TIM10 inh – growth inhibitors of TIM10 yeast strain | S. cerevisiae TIM10 strain growth, BacTiter-Glo luminescence, 24 h | inhibition, % at 10 µM | 330,000 compounds, 1.4% hits;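 active = inhibition of 40% or more at the single tested concentration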;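 note: wild-type TIM10 isogenic control strain grown at permissive 25 °C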
tim10-1 inh – inhibits growth of tim10-1 mutant yeast. S. cerevisiae tim10-1 ts strain growth, BacTiter-Glo, 24 h. inhibition, % at 20 µM. 330,000 compounds, 2.2% hits;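 active = inhibition of at least 40%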;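 note: mutant grown at 25 °C; 0% = DMSO wells with yeast and 100% = wells holding no yeast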
tim23-1 inh – tim23-1 yeast growth inhibition | inhibition, % at 20 µM | AID 463212 | S. cerevisiae tim23-1 growth, BacTiter-Glo luminescence, 24 h | 330,000 compounds, 1.3% hits;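 active = growth inhibition of the mutant yeast at or above 50%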;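 note: temperature-sensitive mutant grown at 25 °C; plate controls were DMSO-treated mutant yeast for no effect and medium wells lacking yeast for full effect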
NLRP3 yeast inh – inhibitors of NALP3 inflammasome in yeast. inhibition, % at 10 µM. Yeast reconstituted NLRP3/ASC/caspase-1, beta-gal luminescence, 24 h. 330,000 compounds, 0.39% hits;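 active = inhibition of 50% or more; inactive = inhibition below 50%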;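 note: plate controls were induced DMSO wells for no effect and uninduced yeast grown without galactose for full effect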
NALP1 inh – NALP1 inhibition; S. cerevisiae NALP1/ASC/caspase-1 growth, X-gal OD620, 72 h; inhibition, % at 10 µM; 280,000 compounds, 0.61% hits; AID 2071; in the data active = inhibition mostly above about 24%, no sharp cut-off; inactive = mostly below about 32%
V-ATPase pH – regulators of yeast V-ATPase proton transport; S. cerevisiae, pHLuorin cytosolic pH fluorescence; response, % at 10 µM; 350,000 compounds, 0.37% hits; in the data active = response mostly above about 7.3%, no sharp cut-off; inactive = mostly below about 5.4%; note: actives read high
TIM10 conf – TIM10 yeast growth inhibition, confirmed; shares compounds with TIM10 inh; S. cerevisiae tim10 strain growth, BacTiter-Glo luminescence, 24 h; inhibition, % at 10 µM; 4,600 compounds, 63% hits; AID 463215;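 active = inhibition of yeast growth at or above a set limit in either of two replicates at 10 µM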;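 note: this counterscreen used the strain with wild-type TIM10; 0% = yeast with DMSO and 100% = medium wells lacking yeast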
The depositor's hits bear a star; . = not tested or not shown. Only some compounds are listed: those with a hit (about 4.2% of all), similar ones and a draw of the others.

SMILES | TIM10 inh | tim10-1 inh | tim23-1 inh | NLRP3 yeast inh | NALP1 inh | V-ATPase pH | TIM10 conf
CCN(C[C@H]1N[C@@](Cc2ccccc2)(C(=O)OC)[C@H]2C(=O)N(C)C(=O)[C@@H]12)S(=O)(=O)c1ccc(OC)cc1 | -7.7 | 6.5 | 5.7 | 7.5 | . | -3.8 | .
CCCC(=O)Nc1sc(-c2ccccc2)c(-c2ccccc2)c1C(=O)O | 18.8 | 14.4 | 24.5 | -23.6 | . | 3.5 | .
COc1ccc(C(=O)N/C(=C/c2ccc(Cl)cc2)C(=O)NCc2ccncc2)cc1 | 95.9* | -8.7 | -8.9 | 11.3 | 2.7 | -0.9 | 3.8
Cc1cccc(NC(=O)CCNS(=O)(=O)c2ccc3[nH]c(=O)oc3c2)c1 | -2.6 | -15.5 | -12.0 | 14.9 | -1.7 | -1.8 | .
CC(C)(C)c1cc(CCC(=O)NN)cc(C(C)(C)C)c1O | -19.2 | 4.4 | 8.3 | 23.6 | 8.8 | -1.3 | .
COc1ccc(S(=O)(=O)N(Cc2nc3ccccc3c(=O)[nH]2)C2CCCC2)cc1 | 42.2* | 30.1 | 29.5 | 3.1 | 10.1 | -2.5 | 12.7
COc1ccc(CNC(=O)CN(Cc2ccc(C)cc2)C(=O)c2csnn2)cc1 | -8.0 | 19.1 | 15.3 | 10.1 | 8.0 | -4.3 | .
CC(NC(=S)Nc1ccc(F)cc1)c1ccccc1 (stereo not drawn) | 12.7 | 24.4 | 28.3 | 15.7 | -6.0 | -0.5 | .
COC(=O)c1ccc(C(=O)Nc2ccc3nc(-c4ccncc4)[nH]c3c2)cc1 | -9.2 | 15.9 | 7.6 | -0.4 | 5.4 | -2.1 | .
O=C(c1cc(F)ccc1F)C1CCCN(C(=O)CCN2CCCCO2)C1 (stereo not drawn) | -0.7 | 12.7 | 6.0 | 31.2 | 6.1 | -0.1 | .
CCOc1ccc(OCCSc2ccc(S(=O)(=O)N3CCN(C)CC3)cn2)cc1 | 46.4* | 37.9 | 49.7 | 42.9 | . | -0.3 | 51.9*
COc1ccccc1N1CCN(C(=O)c2cc3cc(C)ccc3[nH]2)CC1 | 3.8 | 1.0 | 20.7 | 3.6 | 18.6 | 1.9 | .
O=C(c1cccs1)N1CCN(c2ncc(C(F)(F)F)cc2Cl)CC1 | 4.9 | 18.7 | 29.1 | 13.6 | 6.4 | -1.6 | .
Cc1ccc(C(=O)N/C(=C\c2cccs2)C(=O)N2CCOCC2)cc1C | 2.5 | -8.2 | 3.7 | -2.9 | 11.5 | 1.8 | .
O=C(Nc1ccc2oc(-c3ccccc3)nc2c1)c1ccc2c(c1)OCCO2 | 45.8* | 31.5 | 49.6 | 22.7 | -3.2 | 0.2 | 52.5*
O=C(COC(=O)c1ccccc1Nc1ccc(SC(F)F)cc1)NC1CC1 | 51.1* | 30.6 | 27.3 | 37.7 | 25.6 | -1.1 | 37.0*
O=C(/C=C/c1ccccc1)Nc1ccc(S(=O)(=O)N2CCOCC2)cc1 | 46.0* | 39.7 | 32.9 | 20.6 | 0.1 | -0.8 | 44.3*
O=C1C(Cc2ccccc2)Nc2ncnc(N3CCN(c4ccccc4)CC3)c2N1Cc1ccc(Cl)cc1 (stereo not drawn) | 26.9 | 28.2 | 31.9 | 16.9 | . | -1.8 | .
Cc1cc(C)c(NS(=O)(=O)c2ccccc2)c(C)n1 | . | . | . | . | . | 3.3 | .
CC(=O)CSc1ncnc2sc3c(c12)CCC(C)C3 (stereo not drawn) | 43.2* | 39.9 | 37.1 | 15.2 | -6.1 | 2.9 | -4.8
CCCCCOc1ccc(/C(C)=N/NC2=NCCN2)cc1 | 12.1 | 8.7 | 3.8 | 2.7 | 17.2 | -2.5 | .
C/C(=N\NC(=S)NCc1ccccc1)c1cccs1 | 27.9 | 14.5 | 38.4 | 26.5 | 2.4 | 1.1 | .
Cc1ccc(NC(=O)CCn2c(=O)[nH]c3ccsc3c2=O)cc1 | 2.9 | 16.5 | 2.4 | -6.4 | 3.2 | -0.3 | .
COc1ccc(/C(C)=N/NC(=S)NCCc2ccccc2)c(O)c1 | 43.2* | 28.3 | 26.8 | 21.1 | -14.5 | 3.8 | 36.6*
COC(=O)CSc1nc(-c2ccccc2)c2c(c1C#N)CCCC2 | 41.0* | 29.8 | 22.8 | 7.0 | 13.8 | 1.3 | 26.8
SMILES | TIM10 inh | tim10-1 inh | tim23-1 inh | NLRP3 yeast inh | NALP1 inh | V-ATPase pH | TIM10 conf
Cc1ccc2nc(-c3ccc4c(c3)NC(=O)CO4)cn2c1 | 45.5* | 20.0 | 35.3 | 0.0 | 13.1 | -2.8 | 44.7*
CCOC(=O)c1cnn(-c2nc(-c3ccc(F)cc3)cs2)c1C(F)(F)F | 45.3* | 24.8 | 22.8 | 14.1 | 3.1 | 2.8 | 25.9
CN(C)NC(=S)NC1CCS(=O)(=O)C1 (stereo not drawn) | -0.3 | -4.8 | -7.9 | 0.3 | 23.4 | 0.7 | .
C=CCn1c(SCc2c(Cl)cccc2Cl)nnc1-c1cccnc1 | 40.6* | 38.7 | 26.9 | -2.4 | 7.9 | 2.6 | 16.9
CCOc1ccc(C2=NNC(c3cccnc3)=Nc3ccc(OC)cc32)cc1 | 51.4* | 14.1 | 10.8 | 16.8 | -1.0 | 3.8 | 31.2
Cc1ccc(C)c(NC(=O)c2ccccc2C(=O)c2ccccc2)c1 | 40.7* | 23.4 | 33.8 | 3.3 | -0.3 | . | 29.4
COC(=O)Cn1ncc(N(C)Cc2ccccc2)c(Cl)c1=O | -13.0 | 2.0 | 5.4 | -16.7 | 12.8 | 4.1 | .
CC(C)(C)NC(=O)C(c1cccs1)N(CC1CCCO1)C(=O)c1ccc(-c2ccccc2)[nH]1 (stereo not drawn) | 41.7* | 25.3 | 32.7 | -2.2 | 12.2 | 2.5 | -10.6
CC(C)(C)NC(=O)c1ccc2nsnc2c1 | -1.4 | 6.6 | 5.7 | 17.9 | 15.3 | -0.5 | .
O=C(O)C(Cc1c[nH]c2ccccc12)N1C(=O)C2C3c4ccccc4C(c4ccccc43)[C@@H]2C1=O (stereo partly drawn) | 17.4 | 5.0 | 4.6 | -4.4 | -11.0 | -6.1 | .
CCC1C(c2ccccc2)N(C)C(c2ccccc2)CC1(O)c1ccccc1 (stereo not drawn) | 44.0* | 38.9 | 31.7 | -24.1 | 1.2 | 1.6 | 34.2*
CCCCSCCCNC(=O)CCCN1C(=O)c2ccccc2Sc2ncccc21 | 2.9 | 0.8 | -3.5 | -1.2 | 12.8 | -2.7 | .
Cc1ccccc1NC(=S)NC(=O)C1CCCCC1 | 28.3 | 36.8 | 41.7 | 32.6 | 6.8 | -2.7 | .
CC(C)(O)c1[nH]c2cc(C(F)(F)F)ccc2c1C(C)(C)O | 67.3* | -6.2 | 7.8 | 20.3 | 12.1 | -0.5 | 3.9
CCNS(=O)(=O)c1ccc(NC(=O)c2ccc(Cn3cc([N+](=O)[O-])cn3)o2)cc1 | 47.0* | -7.5 | 8.7 | 12.6 | 20.6 | 0.8 | 3.1
CCOc1ccc(N(C(=O)c2cnccn2)C(C(=O)NC2CCCCC2)c2ccc(O)cc2)cc1 (stereo not drawn) | 83.7* | 17.2 | 15.7 | 11.1 | -5.2 | -3.1 | -15.9
CS(=O)(=O)c1nc(S(=O)(=O)c2ccc(Cl)cc2)c(N2CCOCC2)s1 | 17.6 | 12.9 | 23.2 | 14.8 | 15.7 | 4.0 | .
CCN(C(=O)Cn1c(=O)n2nc(CCn3nc(C)cc3C)nc2c2ccccc21)c1cccc(C)c1 | 48.1* | 36.1 | 44.0 | 8.8 | 4.5 | 2.1 | 44.8*
CCc1ccc(OCCn2cccn2)cc1 | 1.5 | 11.1 | 6.1 | 17.6 | -2.6 | -2.2 | .
c1ccc(Nc2ncnc3sc4c(c23)CCC4)cc1 | -24.9 | 23.8 | 20.4 | 33.1 | 11.4 | . | .
